High-throughput results as filed in PubChem BioAssay.
Pf growth 96h = P. falciparum growth inhibition at 96 hour, primary screen for plastid delayed-death inhibitors | P. falciparum luciferase reporter growth, 96 h | AID 504834 | Potency, µM (top dose mostly 28.7 µM), inactives show at the top dose activity change, negative = inhibition, actives largely listed as inhibitors | 320,000 tested, 6.9% active
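Two parasite generations (96 h, 37 C, 5% CO2) of compound exposure in infected erythrocytes (0.05% parasitemia, 2% hematocrit). Luciferase-reporter P. falciparum; decreased luminescence indicates inhibited growth, aimed at apicoplast-acting delayed death.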
Vaccinia Venus = inhibitors of vaccinia virus (Venus reporter); Vaccinia virus Venus reporter expression, fluorescence; Potency, µM (series often up to 36.5 µM), inactives show top-dose activity change, negative = inhibition, hits mostly inhibitors; 330,000 tested, 0.46% active; AID 720580; calls by dose curve; tested in A549 cells; note: nearly all actives have a fitted effect of over 30% in size
AMA1-RON2 inh = disrupts binding of P. falciparum AMA1 to RON2; AlphaScreen AMA1-biotinylated RON2 peptide binding; Potency, µM (series often up to 58.2 µM), for the others: at the highest dose activity change, negative = inhibition, most hits filed as inhibitors; 360,000 tested, 0.2% active; AID 720542;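 note: 0% = vehicle wells and -100% = peptide control; nearly all actives have a fitted effect of over 45% in size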
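AMA1 (3D7) with his tag at 25 nM final met compounds first, then biotinylated RON2 peptide at 25 nM; detection used donor plus acceptor beads, 10 µg/mL apiece, read by AlphaScreen after 30 min at room temperature.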
Pf growth 48h = P. falciparum growth inhibition at 48 hours (one generation) | P. falciparum luciferase growth in erythrocytes, 48 h | Potency, µM (top dose mostly 28.7 µM), for the others: at the highest dose activity change, negative = inhibition, actives largely listed as inhibitors | 310,000 tested, 5.9% active
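Firefly luciferase activity from engineered P. falciparum reports growth; inhibitors lower the luminescent signal. Cultures contained 2% hematocrit erythrocytes at 0.1% final parasitemia.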
Vaccinia mCherry = vaccinia inhibition (mCherry reporter). Vaccinia virus mCherry reporter infection, fluorescence. Potency, µM (highest dose often 36.5 µM), for inactives: at the highest dose activity change, negative = inhibition, most hits filed as inhibitors. 310,000 tested, 0.63% active; calls by dose curve; tested in A549 cells; note: nearly all actives have a fitted effect of over 35% in size
The depositor's hits bear a star; i = inactive; u = inconclusive; x = not tested or not shown; [ ] = remark or other dose. This is a sample that favours compounds with a hit; in the whole collection about 8.7% have one here. Unless noted, calls come from the whole dose curve; as a rule, active = well fitted curve in the direction sought with a large enough effect; inconclusive = small, poorly fitted or top-dose-only effect, or another doubt; inactive = no such curve, though single readings can be large; an effect the other way counts as inactive or inconclusive. Unless noted, % is set by controls: 0 for no effect and ±100 for the full control effect; potency is the fitted concentration of half-maximal effect.

SMILES	Pf growth 96h	Vaccinia Venus	AMA1-RON2 inh	Pf growth 48h	Vaccinia mCherry
NC(=S)N/N=C/c1ccccc1OCCSc1ccc(Cl)cc1	u	0.32µM*	36%	u	0.089µM*
Cc1cccnc1-c1cccc2c1OC(CNC(=O)Cc1c(C)noc1C)C2 (stereo unspecified)	x	0%	x	x	-10%
CCN1CCN(Cc2ccc(NC(=O)c3ccc(C)c(NC(=O)N4CCNC4=O)c3)cc2C(F)(F)F)CC1	u	u	-10%	u	u
C=CCOc1ccccc1OC[C@H](O)CNC(C)C	u	x	x	-25%[12.8 µM]	x
CCn1c2c(c(=O)n3ncc(C(=O)Nc4ccc(OC(F)(F)F)cc4)c13)CN(Cc1ccc(OC)cc1)CC2	x	-2%	x	x	7%
OC(C#Cc1ccccn1)c1cccs1 (stereo unspecified)	-13%	-8%	-8%	10µM*	i
CC1OC(OC2CC(O)C3(CO)C4C(O)CC5(C)C(C6=CC(=O)OC6)CCC5(O)C4CCC3(O)C2)C(O)C(O)C1O (stereo unspecified)	x	u	-4%	x	0.089µM*
CCOc1cc(CNC(=O)C(NS(=O)(=O)c2cccs2)C(C)C)cc(OCC)c1OCC (stereo unspecified)	x	-6%	x	x	-11%
